The values that follow come from PubChem BioAssay (EPA / NIEHS).

Test [1] in a line: TOX21_p53_BLA_p2_viability: Viability Assessment in the Tox21 HCT-116 p53 Agonism Beta-lactamase Assay, Phase 2 (AID 2283591).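 Also: compound exposure lasted 16 h at 37 °C; actives lower the ATP signal meaning cytotoxicity.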 An outline of the steps:
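HCT116 p53-bla cells, 4000/well, dosed after 5 h plating (217-fold dilution of DMSO stocks) and incubated 16 h at 37C. Viability taken as cellular ATP by CellTiter-Glo luminescence after 30 min RT; signal loss marks cytotoxicity.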

Test [2] addresses Cellular tumor antigen p53 (Homo sapiens) (UniProt P04637). The experiment in a line: TOX21_p53_BLA_p2_ratio: Tox21 HCT-116 p53 Agonism Beta-lactamase Assay, Ratio, Phase 2 (AID 2283592). The gist of the method:
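HCT-116 cells with p53-responsive beta-lactamase reporter, 4000 cells/well, preincubated 5 h, then compound in DMSO (217-fold dilution) for 16 h at 37C. CCF4-AM substrate 2 h at room temperature; 460/530 nm emission ratio fitted upward versus DMSO.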

Test [3] can be described thus: TOX21_p53_BLA_p3_viability: Viability Assessment in the Tox21 HCT-116 p53 Agonism Beta-lactamase Assay, Phase 3 (AID 2283593).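 Also: cells exposed to compound for 16 h before reading.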 An outline of the steps:
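HCT116 cells, 4000/well, dosed 5 h after plating by pin transfer (217-fold dilution from DMSO stock) and incubated 16 h at 37C, 5% CO2. Viability read as ATP luminescence with CellTiter-Glo after 30 min at room temperature.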

Test [4] concerns the target Cellular tumor antigen p53 (Homo sapiens) (UniProt P04637). The experiment in a line: TOX21_p53_BLA_p3_ratio: Tox21 HCT-116 p53 Agonism Beta-lactamase Assay, Ratio, Phase 3 (AID 2283596). The gist of the method: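 HCT116 p53-bla cells (4000/well) given compound in DMSO (217-fold dilution) after 5 h, incubated 16 h at 37C. CCF4-AM substrate 2 h at room temperature; 460/530 nm emission ratio, gain fitted against DMSO.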

Test [5] in a line: TOX21_p53_BLA_p4_viability: Viability Assessment in the Tox21 HCT-116 p53 Agonism Beta-lactamase Assay, Phase 4 (AID 2283597).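 Also: hits lower the luminescence signal meaning cytotoxicity.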 An outline of the steps: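 HCT-116 p53-bla cells, 4000/well, dosed after 5 h attachment and incubated 16 h at 37 °C, 5% CO2. Viability from CellTiter-Glo ATP luminescence after 30 min at room temperature, taken after the beta-lactamase read; loss of signal indicates cytotoxicity.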

The target in test [6] is Cellular tumor antigen p53 (Homo sapiens) (UniProt P04637). As to the kind of experiment: TOX21_p53_BLA_p5_ratio: Tox21 HCT-116 p53 Agonism Beta-lactamase Assay, Ratio, Phase 5 (AID 2283599). An outline of the steps:
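HCT-116 p53-bla cells (4000/well) plated 5 h, dosed with compound (217-fold DMSO dilution) for 16 h at 37 C; CCF4-AM substrate 2 h at room temperature. Activity is the 460/530 nm emission ratio (405 nm excitation), fitted in gain-of-signal direction versus DMSO.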

Test [7] can be described thus: TOX21_p53_BLA_p5_viability: Viability Assessment in the Tox21 HCT-116 p53 Agonism Beta-lactamase Assay, Phase 5 (AID 2283600). An outline of the steps: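 HCT-116 p53 beta-lactamase reporter cells, 4000/well, were exposed to compound (pin transfer, 217-fold dilution) for 16 hours at 37C. Cellular ATP was read by CellTiter-Glo luminescence after 30 min at room temperature.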

For test [8], the target named is Cellular tumor antigen p53 (Homo sapiens) (UniProt P04637). The experiment in a line: TOX21_p53_BLA_p4_ratio: Tox21 HCT-116 p53 Agonism Beta-lactamase Assay, Ratio, Phase 4 (AID 2283601). An outline of the steps:
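HCT-116 p53 beta-lactamase reporter cells (4000/well) preincubated 5 h, then compound (217-fold dilution of DMSO stock) for 16 h at 37C. CCF4-AM substrate added 2 h at room temperature; 460/530 nm emission ratio fitted upward versus DMSO.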

Results filed as inconclusive are left out. Calls of active or inactive are those of the source. The calls were made as follows: active = hit-call score of the fitted dose curve at least 0.9, where 1 is the maximum; inconclusive = response in the unintended direction; inactive = score below 0.9.

Sequence of Cellular tumor antigen p53 (Homo sapiens) (P04637 whole entry, looked up): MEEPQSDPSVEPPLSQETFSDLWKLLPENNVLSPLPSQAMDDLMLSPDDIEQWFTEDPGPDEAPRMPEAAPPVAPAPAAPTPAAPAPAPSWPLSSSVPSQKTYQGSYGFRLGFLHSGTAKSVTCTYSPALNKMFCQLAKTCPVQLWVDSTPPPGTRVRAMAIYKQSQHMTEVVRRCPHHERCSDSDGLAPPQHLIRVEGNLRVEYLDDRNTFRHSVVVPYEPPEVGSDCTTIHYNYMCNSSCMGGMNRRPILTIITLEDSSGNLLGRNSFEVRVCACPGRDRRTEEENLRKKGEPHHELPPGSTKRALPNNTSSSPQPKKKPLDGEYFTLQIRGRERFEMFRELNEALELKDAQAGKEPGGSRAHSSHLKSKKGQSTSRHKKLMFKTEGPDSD

As to `Cc1cccc(N(C)C(=S)Oc2ccc3c(c2)CCC3)c1`, the molecule was called inactive in test [1], in test [2], in test [3], in test [4], in test [5] and in test [6]. The molecule was classed as inactive in test [7] and in test [8].

Turning to `CCCC(CCC)C(=O)OC1C[C@H]2CC[C@@H](C1)[N+]2(C)C` (some centres not stated), the molecule was classed as inactive in test [1], in test [2], in test [3], in test [4], in test [5] and in test [6]. The molecule was called inactive in test [7] and in test [8].

As for `NCCS`, the outcome in test [1], in test [2], in test [3], in test [4], in test [5] and in test [6] was inactive. In addition, the outcome in test [7] and in test [8] was inactive.

Broadly, the AC50 is the concentration at which the activity in the assay is half-maximal. Regarding `C[C@@H](NCCCc1cccc(C(F)(F)F)c1)c1cccc2ccccc12`, the concentration at half-maximal activity (AC50) in test [1] is 21.4 µM (active); in test [2] it was 39 µM (active); in test [3] it was 30 µM (active); in test [4] it was 40.2 µM (active); in test [5], 15.2 µM (active); in test [8], 25.1 µM (active). Besides, the outcome in test [6] and in test [7] was inactive.

On to `CN1[C@@H](CC(=O)c2ccccc2)CCC[C@H]1C[C@H](O)c1ccccc1`, for which the molecule was called inactive in test [1], in test [2], in test [3], in test [4], in test [5] and in test [6]. In addition, the molecule was called inactive in test [7] and in test [8].

With `CC(C)NCC1CCc2cc(CO)c([N+](=O)[O-])cc2N1` (configuration not stated), the result in test [1], in test [2], in test [3], in test [4], in test [5] and in test [6] was inactive. The call in test [7] and in test [8] was inactive.

Take `CCCCN(CCCC)c1ccc(C(=O)c2ccccc2C(=O)O)c(O)c1`: the AC50 was 17.2 µM (active) in test [1]; 23.1 µM (active) in test [3]; 39.8 µM (active) in test [4]; 21.2 µM (active) in test [5]; 52.2 µM (active) in test [6]; 20.3 µM (active) in test [7]. Moreover, in test [8], the AC50 is 45.5 µM (active). For the same molecule, the outcome in test [2] was inactive.

Regarding `CC(C)COCC(CN(Cc1ccccc1)c1ccccc1)N1CCCC1` (configuration not stated), the result in test [1], in test [2], in test [3], in test [4], in test [5] and in test [6] was inactive. In addition, the molecule was called inactive in test [7] and in test [8].

Take `CCCCCCCCCCCCCC[N+](C)(C)Cc1ccccc1`: the call in test [1], in test [2], in test [3], in test [4] and in test [7] was inactive. The results for the AC50 in test [5], in test [6] and in test [8] were 27.9 µM (active), 40.8 µM (active) and 43.7 µM (active), respectively.

Consider `CCCCCCCC/C=C\CCCCCCCCOCCO`, for which the AC50 was 72.5 µM (active) in test [1]; 96.6 µM (active) in test [2]; 29.2 µM (active) in test [3]; 80.3 µM (active) in test [4]; 72.6 µM (active) in test [5]; 56.2 µM (active) in test [6]. Besides, the concentration at half-maximal activity (AC50) in test [7] was 21.1 µM (active); in test [8], 105 µM (active).

As for `CC(C)[C@@H]1CC[C@@H](C)C[C@H]1OC(=O)c1ccccc1O`, the molecule was called inactive in test [1], in test [2], in test [4], in test [5], in test [6] and in test [7]. In test [8], the result was inactive. Further, the AC50 in test [3] was 37.3 µM (active).

Consider `O=C(O)CCCl`, for which the call in test [1], in test [2], in test [3], in test [4], in test [5] and in test [6] was inactive. In addition, the result in test [7] and in test [8] was inactive.

Regarding `CC(=O)[C@@]1(O)CC[C@H]2[C@@H]3C=C(Cl)C4=CC(=O)CC[C@]4(C)[C@H]3CC[C@@]21C`, the molecule was classed as inactive in test [1], in test [3], in test [4] and in test [7]. Further, the AC50 in test [2] is 37 µM (active); in test [5] it was 23 µM (active); in test [6] it was 37.9 µM (active); in test [8], 37.8 µM (active).

Consider `CC(C)c1nc(N(C)S(C)(=O)=O)nc(-c2ccc(F)cc2)c1/C=C/C(O)CC(O)CC(=O)O` (configuration not stated), for which the molecule was classed as inactive in test [1], in test [2], in test [3], in test [4], in test [5] and in test [6]. For the same molecule, the molecule was called inactive in test [7] and in test [8].

Turning to `O=c1c(-c2ccccc2)c1-c1ccccc1`, the result in test [1], in test [3], in test [5], in test [6], in test [7] and in test [8] was inactive. Further, the AC50 was 23.8 µM (active) in test [2] and 22.2 µM (active) in test [4].

On to `CCCCOc1ccc(C(=O)CCN2CCCCC2)cc1`, for which the call in test [1], in test [2], in test [3], in test [4], in test [6] and in test [7] was inactive. In addition, the result in test [8] was inactive. The AC50 in test [5] is 6.37 µM (active).

For the molecule `CC(=O)c1cccc([N+](=O)[O-])c1`, the call in test [1], in test [2], in test [3], in test [4], in test [5] and in test [6] was inactive. The call in test [7] and in test [8] was inactive.

In the case of `CCCCCCCCC1CO1` (configuration not stated), the molecule was called inactive in test [1], in test [2], in test [3], in test [4], in test [5] and in test [6]. Also, the molecule was classed as inactive in test [7] and in test [8].

Take `CO[C@@]12[C@H](COC(N)=O)C3=C(C(=O)C(C)=C(N)C3=O)N1C[C@@H]1N[C@@H]12`: the AC50 is 33.2 µM (active) in test [1]; 7.59 µM (active) in test [2]; 29.5 µM (active) in test [3]; 3.24 µM (active) in test [4]; 6.3 µM (active) in test [6]; 34.4 µM (active) in test [7]. Moreover, in test [8], the AC50 is 20.8 µM (active). In addition, in test [5], the result was inactive.

For the molecule `CC1=C(/C=C/C(C)=C/C=C/C(C)=C/C=O)C(C)(C)CCC1`, the half-maximal activity concentration (AC50) was 28.7 µM (active) in test [1]; 36.6 µM (active) in test [3]; 66.6 µM (active) in test [4]; 67 µM (active) in test [5]; 49.1 µM (active) in test [6]; 34.9 µM (active) in test [7]. Further, in test [8], the half-maximal activity concentration (AC50) was 85.6 µM (active). The result in test [2] was inactive.

With `O=C(O)c1ccc(Cl)c(Cl)c1`, the outcome in test [1], in test [2], in test [3], in test [4], in test [5] and in test [6] was inactive. Besides, the outcome in test [7] and in test [8] was inactive.

For the molecule `N=C(N)c1ccc(OCCCOc2ccc(C(=N)N)cc2)cc1`, the molecule was called inactive in test [1], in test [2], in test [3], in test [4], in test [5] and in test [6]. Also, the molecule was classed as inactive in test [7] and in test [8].

For the molecule `COc1cc(NS(C)(=O)=O)ccc1Nc1c2ccccc2nc2ccccc12`, the AC50 in test [1] was 12.8 µM (active); in test [2], 7.65 µM (active); in test [3], 15.1 µM (active); in test [4], 8.11 µM (active); in test [5], 25.6 µM (active); in test [6], 22.1 µM (active). The AC50 in test [7] was 33.6 µM (active); in test [8], 1.36 µM (active).

Regarding `Oc1ccc(Cl)c2cccnc12`, the molecule was classed as inactive in test [1], in test [2], in test [3], in test [4], in test [5] and in test [6]. The result in test [7] and in test [8] was inactive.
